This is one part of a sample in which hits are shown more often than they occur.
VP16 counter – counter-screen for ROR gamma inhibitors: Gal4-VP16 reporter. Potency, µM (highest dose often 53.6 µM), actives largely listed as inhibitors. 310,000 tested, 3.5% active. Drosophila S2 Gal4-VP16 UAS-luciferase, luminescence, 20 h;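 further: Gal4-VP16 expression switched on by copper sulfate through the metallothionein promoter; nearly all actives have a fitted effect of over 50% in size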
RORg inh – inhibitors of mouse ROR gamma transcriptional activity; 310,000 tested, 5.4% active; P51450; Drosophila S2 Gal4-RORgamma UAS-luciferase reporter, 20 h; Potency, µM (highest dose often 53.6 µM), most hits filed as inhibitors; further: nearly all actives have a fitted effect of over 60% in size
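Using a luciferase readout, inhibitors were identified by reduced reporter activity in Drosophila cells coexpressing a copper-inducible Gal4–ROR gamma fusion and UAS-driven Photinus luciferase, incubated 20 hr after 700 uM copper sulfate.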
a7 integrin act – activators of alpha7 integrin expression for muscular dystrophy; alpha7betagal myoblasts, beta-gal FDG fluorescence, 48 h; Potency, µM (titrated, usually from 38.3 µM), actives largely listed as activators; 350,000 tested, 0.064% active; AID 624291; further: nearly all actives have a fitted effect of over 60% in size
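alpha7betagal+/- myoblasts (passage 13, 250/well) treated 48 h at 37C with compounds at 1:260 dilution of DMSO stock. Lysed, then beta-galactosidase activity read as FDG fluorescence (ex 480/em 540) after 30 min, with pre-read for autofluorescence.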
ERG-DNA inh – ERG Ets/DNA interaction inhibition | P11308 | fluorescence polarization, His-ERG Ets domain / labelled DNA | Potency, µM (doses to about 76.9 µM), usual class: inhibitors | 370,000 tested, 0.028% active; active means well fitted inhibition curve with a large enough effect in the polarisation, with a control signal flat; inconclusive means small, poorly fitted or top-dose-only effect, or effect the other way, or a change in a side signal; inactive means no such curve, though single readings can be large or run the other way; the % refers to the polarisation;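 further: polarization taken with two DNA probes labelled with fluorescein and Texas red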
Target sequence (P11308 whole entry, looked up, the tested form may be a part): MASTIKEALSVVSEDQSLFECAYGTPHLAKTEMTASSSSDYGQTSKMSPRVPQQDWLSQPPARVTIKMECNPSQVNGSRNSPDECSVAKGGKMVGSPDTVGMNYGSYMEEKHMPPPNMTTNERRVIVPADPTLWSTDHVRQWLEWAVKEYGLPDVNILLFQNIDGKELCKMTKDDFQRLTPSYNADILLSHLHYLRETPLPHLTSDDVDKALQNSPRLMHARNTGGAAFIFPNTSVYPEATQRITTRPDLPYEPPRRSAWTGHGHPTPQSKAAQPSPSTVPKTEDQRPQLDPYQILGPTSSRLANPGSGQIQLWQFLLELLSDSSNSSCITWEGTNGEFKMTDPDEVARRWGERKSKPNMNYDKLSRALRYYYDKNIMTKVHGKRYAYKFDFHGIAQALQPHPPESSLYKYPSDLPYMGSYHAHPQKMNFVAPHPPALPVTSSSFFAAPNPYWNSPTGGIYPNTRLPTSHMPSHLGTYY
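His-tagged ERG Ets domain (1 uM in the protein solution; 300mM KCl, 50mM Tris-HCl, 1mM EDTA, 1mM DTT, pH 7.5) received compound, then a probe mix of 5 nM fluorescein-DNA and 100nM Texas-615-DNA. Fluorescence polarization was read for both dyes.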
Giardia killer – kills Giardia lamblia; Giardia lamblia trophozoite viability; activity change, % at 7.66 µM, hits read low; 340,000 tested, 0.15% active; AID 540267; in the data active means activity change below about -80%; inconclusive means between about -30% and that limit;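 further: parasites exposed to compound for two days anaerobically before the ATP read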
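Each well holds 100 Giardia trophozoites and compound. After two days (48 hrs) at 37 deg C in anaerobic conditions, ATP is quantified by luminescence.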
Each line names hits and unclear results; the compound was inactive in the other large screens. Unless noted, the call rests on the fitted dose curve; in most records, active means well fitted curve in the direction sought with a large enough effect; inconclusive means small, poorly fitted or top-dose-only effect, or another doubt; inactive means no such curve, though single readings can be large; an effect the other way counts as inactive or inconclusive.

Cc1cccc2c(=O)cc(CSCC(=O)Nc3ccc(Cl)cc3)[nH]c12	none (no result: VP16 counter, RORg inh, a7 integrin act, Giardia killer)
O=[N+]([O-])c1ccc(/C=N/Nc2ncccc2[N+](=O)[O-])s1	Giardia killer -93 (no result: VP16 counter, RORg inh)
Cc1ccc(C(=O)NC(=S)Nc2ccc(N3CCOCC3)cc2)cc1C	VP16 counter inconclusive, RORg inh 2µM
CCCC(=O)Nc1nnc(CC(=O)N2CCCC2)s1	RORg inh 1.26µM
Cc1cccc(NC(c2ccc(O)cc2)c2ccc3ccc(C)nc3c2O)n1 (centres undefined)	RORg inh 10µM
CCc1cc(C(N)=S)ccn1	none (no result: a7 integrin act)
CCNC(=S)N/N=C(\C)c1ccc2ccccc2c1	VP16 counter 7.08µM, RORg inh 2.82µM (no result: a7 integrin act, ERG-DNA inh, Giardia killer)
CC(=O)/C(=N\Nc1ccccc1Cl)Sc1nnc(-c2ccccc2)n1-c1ccccc1	VP16 counter inconclusive, RORg inh 10µM
CCOC(=O)N1CCN(Cc2ccccc2Cl)CC1	none
Cc1noc(C)c1S(=O)(=O)Nc1ccc(C(=O)Nc2ccc(Br)cc2)cc1	none (no result: VP16 counter, RORg inh, a7 integrin act, Giardia killer)
CCOC(=O)c1cc2c(nc1NC(=S)NCc1ccccc1)CCCC2	VP16 counter 3.5µM, RORg inh 6.3µM
COC(=O)c1sc(=S)sc1C(=O)OC	VP16 counter inconclusive, RORg inh 14µM (no result: ERG-DNA inh)
CC(C)c1ccc(/C=C/C(=O)NC(=S)Nc2ccc(CN3CCOCC3)cc2)cc1	VP16 counter 5µM, RORg inh 2.8µM
Cc1ccc(N2CCN(C(=S)Nc3ccccc3)CC2)cc1	VP16 counter inconclusive, RORg inh 6.3µM
O=C(COC(=O)CN1C(=O)C2CCCCC2C1=O)NC1CCS(=O)(=O)C1 (centres undefined)	none
CC(C)C[C@H](NC(=O)c1nc[nH]c1C(=O)NCC(=O)OC(C)(C)C)C(=O)OCc1ccccc1	VP16 counter 18µM, RORg inh 4µM
O=C(CSc1nc2c(oc3ccccc32)c(=O)n1CC1CCCO1)NCc1ccccc1 (centres undefined)	none (no result: VP16 counter, RORg inh)
O=C(Nc1ccccn1)c1csc2c1CCCC2	VP16 counter inconclusive
O=c1c(O)c(-c2ccc(O)cc2)oc2ccc(O)cc12	RORg inh inconclusive (no result: a7 integrin act, ERG-DNA inh, Giardia killer)
CC(C)(C)C1C/C(=C/c2ccccn2)C(=O)/C(=C/c2ccccn2)C1 (centres undefined)	VP16 counter inconclusive, RORg inh 5.6µM, a7 integrin act inconclusive, Giardia killer inconclusive
CC1CCN(C(=O)COC(=O)/C=C/c2ccco2)CC1	none (no result: VP16 counter, RORg inh)
CCc1nnc(N2C(=N)SCC2=O)s1	VP16 counter 13µM, RORg inh 1.4µM
CCC(=O)/C=C/C1C(C)=CCCC1(C)C (centres undefined)	none (no result: a7 integrin act, ERG-DNA inh, Giardia killer)
Cc1ccc(S(=O)(=O)Nc2ccccc2-c2ccccc2NS(=O)(=O)c2ccc(C)cc2)cc1	none
Cc1ccccc1-n1sc2cc(F)ccc2c1=O	VP16 counter 2.8µM, RORg inh 3.2µM
O=C(Nc1ccncc1)C1CCN(S(=O)(=O)c2c(Cl)cccc2Cl)CC1	none (no result: VP16 counter, RORg inh)
O=C(N/N=C/c1cn(-c2ccccc2)nc1-c1cc2ccccc2o1)c1cccnc1	VP16 counter 1.41µM, RORg inh 3.98µM
c1ccc(Cn2c(CNc3nc4ccccc4n3CCN3CCCCC3)nc3ccccc32)cc1	VP16 counter inconclusive, RORg inh inconclusive
CNC(=O)C1(C(F)(F)F)C/C(=C\Cc2ccccc2)CCCO1 (centres undefined)	none (no result: a7 integrin act, ERG-DNA inh)
COc1ccc(OCCCC(=O)N(C)CC(=O)Nc2ccccc2Cl)cc1	none
COc1cc(/C=C\C(=O)N2CCC=CC2=O)cc(OC)c1OC	VP16 counter 5.01µM, RORg inh 5.01µM (no result: a7 integrin act, ERG-DNA inh, Giardia killer)
Cc1ccc(-c2onc3ccc(C(=O)/C=C/N(C)C)cc23)cc1	a7 integrin act 3.55µM
COc1ccccc1C(=O)NCC(=O)NC(C)CCc1ccccc1 (centres undefined)	VP16 counter 14.1µM, RORg inh 6.31µM
CN(C)c1ccc(N2C(=O)CC(Sc3ccccc3C(=O)O)C2=O)cc1 (centres undefined)	VP16 counter 16µM, RORg inh inconclusive
S=C1NC2=C(CCC/C2=C\c2ccccc2)C(c2ccccc2)N1 (centres undefined)	VP16 counter 8.91µM, RORg inh 3.55µM
CCOc1ccc(NC(=O)CSc2oc(-c3ccccc3)nc2S(=O)(=O)c2ccc(Cl)cc2)cc1	none (no result: VP16 counter, RORg inh, a7 integrin act, Giardia killer)
COc1ccc(NC(=S)N(CCN2CCOCC2)Cc2ccccc2F)cc1	RORg inh inconclusive
COc1c(C)cccc1C(=O)NC(=S)Nc1cccc2nsnc12	none
CCOC(=O)C1CCCN(C(=O)c2ccc3c(c2)N(Cc2cccc(Cl)c2)C(=O)c2ccccc2S3(=O)=O)C1 (centres undefined)	none (no result: VP16 counter, RORg inh, a7 integrin act, Giardia killer)

Compound activity (PubChem)
